Measured values from PubChem BioAssay.
For part of these data: Potency and affinity values are given separately. Activity calls are given as the source filed them. Where a call stands in place of a potency, no number is given. Unless noted, the rule behind the calls is not given here.

Assays:
[1] = target: Cell division control protein 42 homolog (Homo sapiens) (UniProt P60953); assay: activated mutant Cdc42 GTP-binding inhibitors, dose response, biochemical, multiplex bead flow cytometry, Bodipy-FL-GTP (AID 1333;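 active = fitted half-maximal concentration within the tested dose range, moderate curve steepness, a statistically real signal drop, and little compound fluorescence or tag-binding interference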)
[2] = target: Cell division control protein 42 homolog (Homo sapiens) (UniProt P60953); assay: wildtype Cdc42 GTP-binding inhibitors, dose response, biochemical, multiplex bead flow cytometry, Bodipy-FL-GTP (AID 1334;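 active = fitted half-maximal concentration within the tested range, moderate curve steepness, significant signal drop, and little compound fluorescence or bead-linkage interference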); conditions: bead-based flow cytometry, Bodipy-FL-GTP binding to GST-Cdc42; at 100 µM (top of the series) unless noted
[3] = target: GTPase HRas (Homo sapiens) (UniProt P01112); assay: inhibitors of GTP binding to wildtype Ras, dose response, biochemical, multiplex bead flow cytometry (AID 1335;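 active = fitted half-maximal concentration within 10 nM to 100 µM, steepness 0.5 to 2, significant signal drop, low assay interference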); conditions: bead-based flow cytometry, Bodipy-GTP binding to GST-Ras; at 100 µM (top of the series) unless noted
[4] = tested on: Ras-related protein Rab-7a (dog), GTP binding; assay: Rab7 GTP binding inhibitors, potency, dose response, biochemical, wildtype, multiplex bead flow cytometry (AID 1336)
[5] = target: Ras-related C3 botulinum toxin substrate 1 (Homo sapiens) (UniProt P63000); assay: wildtype Rac1 GTP binding inhibitors, dose response, biochemical, multiplex bead flow cytometry (AID 1340;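 active = dose curve with midpoint inside tested range, moderate steepness, plateau gap beyond fit error, low compound glow and bead-link interference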); conditions: GST-Rac1 beads, Bodipy-FL-GTP binding; at 100 µM (top of the series) unless noted
[6] = target: GTPase HRas (Homo sapiens) (UniProt P01112); assay: activated Ras mutant GTP binding inhibitors, dose response, biochemical, multiplex bead flow cytometry (AID 1341;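 active = dose-response curve with midpoint inside the tested range, moderate steepness, significant amplitude and little compound fluorescence or bead-attachment interference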;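 note: GST-tagged constitutively activated Ras mutant immobilized on beads and multiplexed with other GTPases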)

GTPase HRas (Homo sapiens), sequence (P01112 whole entry, looked up): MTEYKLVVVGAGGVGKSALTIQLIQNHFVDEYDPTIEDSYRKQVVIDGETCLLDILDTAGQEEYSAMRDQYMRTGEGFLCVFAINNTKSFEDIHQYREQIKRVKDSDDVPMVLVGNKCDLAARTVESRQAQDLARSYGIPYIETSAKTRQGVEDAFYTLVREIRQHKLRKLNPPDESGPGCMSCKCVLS
Cell division control protein 42 homolog (Homo sapiens), sequence (P60953 whole entry, looked up): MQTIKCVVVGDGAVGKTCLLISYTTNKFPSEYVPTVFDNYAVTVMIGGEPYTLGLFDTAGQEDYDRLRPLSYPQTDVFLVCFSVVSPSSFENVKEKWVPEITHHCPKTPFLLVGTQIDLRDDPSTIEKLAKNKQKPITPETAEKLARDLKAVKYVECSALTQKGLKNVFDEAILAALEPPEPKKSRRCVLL

Compound	outcome [1]	fluorescence, percent of control (lower = inhibition) [2]	GTP binding, percent of control [3]	outcome [4]	GTP binding signal, raw median fluorescence (lower = inhibition) (MCF (arbitrary fluorescence units)) [5]	outcome [6]
O=C(O)COc1ccccc1/C=N/NC(=O)c1cccc(S(=O)(=O)Nc2cccc(Cl)c2)c1	inactive	36.3%	79.8%	inactive	124	inactive
CS(=O)(=O)c1ccc(C(=O)OCc2nnc(-c3ccccc3)o2)cc1[N+](=O)[O-]	inactive	22.4%	81.7%	inactive	259	inactive
CC(C)CCNC(=O)CN(CCN1CCOCC1)C(=O)Cn1nnc(-c2ccc(F)cc2)n1	inactive	97.1%	162%	inactive	188	inactive
COc1ccc(OCc2c(C)cccc2C)c(C(=O)O)c1	inactive	58.3%	203%	inactive	55	inactive
Cc1cc(OCCSc2nc3ccccc3n2CC(=O)O)ccc1Cl	inactive	58.4%	85.5%	inactive	29.6	inactive
Cc1nc(Nc2ccc(C(=O)O)cc2)nc(Nc2ccc(C(=O)O)cc2)c1[N+](=O)[O-]	inactive	28.7%	64.9%	inactive	111	inactive
Cc1ccc2cc3cc(C(=O)N4CCN(Cc5ccccc5)CC4)sc3nc2c1	inactive	87.8%	156%	inactive	188	inactive
COc1cc(/C=N/NC(=S)Nc2cccnc2)cc(OC)c1O	inactive	31.8%	72%	inactive	163	inactive
